# Targets with a hit are over-represented here; the source holds about 7,900 in all. About 0.6% of all pairs of compound and target were hits.
# Compound: CS(=O)(=O)c1ccc(-c2cnc(N)c(C(=O)Nc3ccccc3)n2)cc1
# Experiment: log2 fold change, soluble protein after heating vs DMSO (PISA); higher = thermal stabilisation; K562 cells, 10 uM, 30 min; active = over 0.2 and 3.5 SD of the protein, either way, in both replicates (recomputed)
# How it was run: (§1)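 K562 cells at 2×10^6 cells/mL were exposed to 10 μM compound for 30 min, then aliquots were heated for 3 min across 48°C-58°C, pooled, and extracted in PBS containing 0.5% NP-40 at 4°C. The supernatant after 21,000xg for 90 min was taken as soluble protein and measured by TMTpro 16plex LC-MS/MS with channel sums equalised. Thermal stability is reported relative to control samples, with values from duplicates. Fold changes are given on a log2 scale.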
# UniProt P54709, sequence (P54709 whole entry, looked up): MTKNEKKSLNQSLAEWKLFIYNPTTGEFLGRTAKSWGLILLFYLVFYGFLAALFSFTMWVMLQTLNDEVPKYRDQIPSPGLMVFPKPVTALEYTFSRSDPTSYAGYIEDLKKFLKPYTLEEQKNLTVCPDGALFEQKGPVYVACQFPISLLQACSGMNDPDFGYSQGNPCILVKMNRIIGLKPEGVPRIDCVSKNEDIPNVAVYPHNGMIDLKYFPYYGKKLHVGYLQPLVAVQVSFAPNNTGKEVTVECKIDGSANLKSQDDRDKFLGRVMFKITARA
# UniProt Q9Y3D8, sequence (Q9Y3D8 whole entry, looked up): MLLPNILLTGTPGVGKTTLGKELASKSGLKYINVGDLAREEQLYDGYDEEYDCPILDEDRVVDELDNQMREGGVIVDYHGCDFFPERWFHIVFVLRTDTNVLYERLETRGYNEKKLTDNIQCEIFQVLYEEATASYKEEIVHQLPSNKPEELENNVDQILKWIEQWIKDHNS
# UniProt Q10589, sequence (Q10589 whole entry, looked up): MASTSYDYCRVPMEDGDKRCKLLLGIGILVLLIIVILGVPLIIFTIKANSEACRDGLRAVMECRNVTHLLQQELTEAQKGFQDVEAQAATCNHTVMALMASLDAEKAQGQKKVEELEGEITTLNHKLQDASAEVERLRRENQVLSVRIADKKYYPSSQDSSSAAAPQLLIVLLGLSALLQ
# UniProt P49189, sequence (P49189 whole entry, looked up): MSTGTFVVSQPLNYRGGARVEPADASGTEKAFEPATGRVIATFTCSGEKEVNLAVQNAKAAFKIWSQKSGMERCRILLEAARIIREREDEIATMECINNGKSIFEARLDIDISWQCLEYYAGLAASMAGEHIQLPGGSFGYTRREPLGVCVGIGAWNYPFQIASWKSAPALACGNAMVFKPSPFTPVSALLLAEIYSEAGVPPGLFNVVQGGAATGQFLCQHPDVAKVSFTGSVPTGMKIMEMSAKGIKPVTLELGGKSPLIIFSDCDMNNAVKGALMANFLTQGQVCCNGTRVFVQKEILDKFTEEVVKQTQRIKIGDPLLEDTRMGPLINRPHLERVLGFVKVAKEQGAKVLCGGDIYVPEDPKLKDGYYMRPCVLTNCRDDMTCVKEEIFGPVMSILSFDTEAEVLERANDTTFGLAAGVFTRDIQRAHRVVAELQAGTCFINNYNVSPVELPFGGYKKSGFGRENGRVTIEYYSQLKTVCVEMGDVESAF
# UniProt P18085, sequence (P18085 whole entry, looked up): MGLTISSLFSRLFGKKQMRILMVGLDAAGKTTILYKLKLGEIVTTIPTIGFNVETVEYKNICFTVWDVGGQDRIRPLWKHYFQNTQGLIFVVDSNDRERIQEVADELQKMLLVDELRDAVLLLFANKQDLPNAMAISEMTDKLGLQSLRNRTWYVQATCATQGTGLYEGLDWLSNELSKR
# UniProt Q9UHQ4, sequence (Q9UHQ4 whole entry, looked up): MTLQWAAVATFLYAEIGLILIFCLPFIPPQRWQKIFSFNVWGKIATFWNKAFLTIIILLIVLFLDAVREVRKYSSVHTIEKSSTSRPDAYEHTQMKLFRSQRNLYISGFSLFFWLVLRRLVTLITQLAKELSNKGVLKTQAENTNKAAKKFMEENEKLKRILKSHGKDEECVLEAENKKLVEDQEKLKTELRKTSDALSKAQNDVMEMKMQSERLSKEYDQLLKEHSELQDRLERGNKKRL
# UniProt Q7L1Q6, sequence (Q7L1Q6 whole entry, looked up): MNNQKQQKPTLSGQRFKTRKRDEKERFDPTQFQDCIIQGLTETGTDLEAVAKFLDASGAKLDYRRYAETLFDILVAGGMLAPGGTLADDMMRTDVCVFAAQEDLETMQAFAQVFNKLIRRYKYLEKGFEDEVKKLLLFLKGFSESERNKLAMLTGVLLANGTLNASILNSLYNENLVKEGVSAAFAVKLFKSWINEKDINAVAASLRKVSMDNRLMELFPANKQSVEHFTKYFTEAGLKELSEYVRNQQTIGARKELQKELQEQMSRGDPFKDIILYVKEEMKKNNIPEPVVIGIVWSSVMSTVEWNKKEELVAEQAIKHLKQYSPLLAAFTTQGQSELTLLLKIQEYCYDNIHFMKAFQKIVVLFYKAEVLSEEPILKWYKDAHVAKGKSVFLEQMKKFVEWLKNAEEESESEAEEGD
# UniProt P11310, sequence (P11310 whole entry, looked up): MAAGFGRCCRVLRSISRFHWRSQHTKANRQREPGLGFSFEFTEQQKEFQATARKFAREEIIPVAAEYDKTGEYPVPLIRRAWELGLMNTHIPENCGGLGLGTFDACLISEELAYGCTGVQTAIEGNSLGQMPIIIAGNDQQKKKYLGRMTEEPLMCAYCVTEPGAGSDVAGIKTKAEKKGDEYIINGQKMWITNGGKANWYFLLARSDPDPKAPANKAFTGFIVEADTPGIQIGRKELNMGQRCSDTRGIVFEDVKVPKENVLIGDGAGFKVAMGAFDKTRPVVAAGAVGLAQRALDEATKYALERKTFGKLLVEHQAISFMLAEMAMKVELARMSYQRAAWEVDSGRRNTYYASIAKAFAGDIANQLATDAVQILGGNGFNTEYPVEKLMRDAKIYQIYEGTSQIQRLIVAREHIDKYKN
# UniProt P33121, sequence (P33121 whole entry, looked up): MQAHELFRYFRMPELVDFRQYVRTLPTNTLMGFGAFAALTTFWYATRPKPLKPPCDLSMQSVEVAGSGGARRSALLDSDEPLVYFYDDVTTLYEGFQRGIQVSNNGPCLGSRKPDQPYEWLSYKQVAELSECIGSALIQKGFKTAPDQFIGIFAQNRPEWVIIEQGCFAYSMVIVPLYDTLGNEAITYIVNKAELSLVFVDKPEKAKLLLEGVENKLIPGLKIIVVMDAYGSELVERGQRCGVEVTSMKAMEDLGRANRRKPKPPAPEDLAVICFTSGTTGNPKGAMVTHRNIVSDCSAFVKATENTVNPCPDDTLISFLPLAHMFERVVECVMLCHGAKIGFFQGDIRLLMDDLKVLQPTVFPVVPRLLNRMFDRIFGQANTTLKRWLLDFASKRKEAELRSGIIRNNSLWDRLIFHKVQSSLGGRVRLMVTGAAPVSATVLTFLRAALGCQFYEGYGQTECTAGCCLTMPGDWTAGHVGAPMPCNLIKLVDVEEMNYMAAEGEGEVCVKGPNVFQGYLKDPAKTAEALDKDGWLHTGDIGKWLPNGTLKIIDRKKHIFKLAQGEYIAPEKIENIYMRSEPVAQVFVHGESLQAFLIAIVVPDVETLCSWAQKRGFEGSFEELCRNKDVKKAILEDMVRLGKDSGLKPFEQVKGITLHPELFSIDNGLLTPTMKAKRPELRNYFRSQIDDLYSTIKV
# UniProt O95433, sequence (O95433 whole entry, looked up): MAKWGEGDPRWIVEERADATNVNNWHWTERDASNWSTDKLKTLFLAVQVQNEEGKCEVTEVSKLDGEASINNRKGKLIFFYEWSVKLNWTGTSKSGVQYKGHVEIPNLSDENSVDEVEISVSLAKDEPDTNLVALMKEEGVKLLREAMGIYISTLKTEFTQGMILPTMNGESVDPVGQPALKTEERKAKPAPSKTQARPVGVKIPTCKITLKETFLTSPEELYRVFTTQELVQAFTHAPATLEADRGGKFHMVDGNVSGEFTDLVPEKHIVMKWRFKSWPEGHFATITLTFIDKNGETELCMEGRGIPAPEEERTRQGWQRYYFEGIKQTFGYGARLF
# UniProt Q9BTE6, sequence (Q9BTE6 whole entry, looked up): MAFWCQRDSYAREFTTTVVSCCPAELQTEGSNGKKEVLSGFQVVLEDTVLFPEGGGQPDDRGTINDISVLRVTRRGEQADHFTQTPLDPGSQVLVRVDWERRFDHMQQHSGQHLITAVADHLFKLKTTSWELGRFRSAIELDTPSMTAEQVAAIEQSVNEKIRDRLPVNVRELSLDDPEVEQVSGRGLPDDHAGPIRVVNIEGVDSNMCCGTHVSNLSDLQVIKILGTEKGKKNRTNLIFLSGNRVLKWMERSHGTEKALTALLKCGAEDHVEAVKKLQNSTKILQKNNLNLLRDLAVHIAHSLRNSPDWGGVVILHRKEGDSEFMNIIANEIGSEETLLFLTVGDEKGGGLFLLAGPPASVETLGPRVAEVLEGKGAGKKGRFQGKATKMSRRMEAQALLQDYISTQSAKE
# UniProt Q9Y673, sequence (Q9Y673 whole entry, looked up): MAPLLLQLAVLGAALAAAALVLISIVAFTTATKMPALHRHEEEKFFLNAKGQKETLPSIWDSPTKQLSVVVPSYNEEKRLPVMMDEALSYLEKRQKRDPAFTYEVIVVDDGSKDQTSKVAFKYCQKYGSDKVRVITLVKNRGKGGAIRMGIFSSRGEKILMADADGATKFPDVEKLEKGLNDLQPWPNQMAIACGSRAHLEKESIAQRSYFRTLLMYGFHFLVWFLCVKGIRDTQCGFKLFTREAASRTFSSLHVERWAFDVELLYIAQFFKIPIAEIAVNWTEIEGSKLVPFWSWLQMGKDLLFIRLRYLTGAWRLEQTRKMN
# UniProt P55263, sequence (P55263 whole entry, looked up): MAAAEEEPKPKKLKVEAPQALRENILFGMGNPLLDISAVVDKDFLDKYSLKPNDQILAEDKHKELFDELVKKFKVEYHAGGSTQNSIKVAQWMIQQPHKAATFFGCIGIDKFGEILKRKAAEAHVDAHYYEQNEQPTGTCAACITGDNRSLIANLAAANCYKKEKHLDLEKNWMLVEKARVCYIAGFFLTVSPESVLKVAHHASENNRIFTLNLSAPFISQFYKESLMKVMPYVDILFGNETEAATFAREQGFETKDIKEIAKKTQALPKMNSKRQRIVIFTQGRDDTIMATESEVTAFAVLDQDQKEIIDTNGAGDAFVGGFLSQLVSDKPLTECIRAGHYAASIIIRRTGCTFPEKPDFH
# UniProt Q9NX38, sequence (Q9NX38 whole entry, looked up): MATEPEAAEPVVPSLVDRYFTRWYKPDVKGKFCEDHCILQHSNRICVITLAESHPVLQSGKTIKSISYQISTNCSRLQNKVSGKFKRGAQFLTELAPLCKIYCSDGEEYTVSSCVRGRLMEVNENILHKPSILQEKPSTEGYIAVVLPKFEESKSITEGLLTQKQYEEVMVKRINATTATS
# UniProt Q8WUW1, sequence (Q8WUW1 whole entry, looked up): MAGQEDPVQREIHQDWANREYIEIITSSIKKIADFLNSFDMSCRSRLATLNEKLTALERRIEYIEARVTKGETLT
row,Target,log2 fold change
1,ACSL5 isoform 3 (UniProt Q9ULC5),-0.014 (inactive)
2,ADK (UniProt P55263),0.144 (inactive)
3,ATP1B3 (UniProt P54709),0.053 (inactive)
4,BCCIP isoform 2 (UniProt Q9P287),-0.006 (inactive)
5,ANKZF1 (UniProt Q9H8Y5),0.031 (inactive)
6,BRD8 isoform 2 (UniProt Q9H0E9),-0.134 (inactive)
7,ALDH18A1 (UniProt P54886),-0.281 (inactive)
8,AARSD1 isoform 3 (UniProt Q9BTE6),0.062 (inactive)
9,BRK1 isoform 2 (UniProt Q8WUW1),-0.004 (inactive)
10,BST2 (UniProt Q10589),-0.023 (inactive)
11,ATP6V1H (UniProt Q9UI12),-0.045 (inactive)
12,ACACB (UniProt O00763),0.078 (inactive)
13,AHSA1 (UniProt O95433),0.035 (inactive)
14,ARL6IP4 (UniProt Q66PJ3),0.014 (inactive)
15,ABITRAM (UniProt Q9NX38),0.055 (inactive)
16,ABCC5 (UniProt O15440),0.045 (inactive)
17,BCAP29 isoform 2 (UniProt Q9UHQ4),-0.015 (inactive)
18,ASH2L (UniProt Q9UBL3),0.008 (inactive)

row,Target,log2 fold change
1,ALG5 (UniProt Q9Y673),0.005 (inactive)
2,BCL9L (UniProt Q86UU0),0.029 (inactive)
3,APPL1 (UniProt Q9UKG1),-0.019 (inactive)
4,AFDN isoform 5 (UniProt P55196),0.027 (inactive)
5,ALDH9A1 isoform 3 (UniProt P49189),-0.002 (inactive)
6,ACSL1 (UniProt P33121),0.012 (inactive)
7,ACADM isoform 2 (UniProt P11310),0.075 (inactive)
8,AKR1C2 (UniProt P52895),0.005 (inactive)
9,ALG3 (UniProt Q92685),-0.067 (inactive)
10,AKR1C3 (UniProt P42330),-0.101 (inactive)
11,ARL6IP6 (UniProt Q8N6S5),0.046 (inactive)
12,AK6 (UniProt Q9Y3D8),0.151 (inactive)
13,APOB (UniProt P04114),0.066 (inactive)
14,BLVRB (UniProt P30043),0.04 (inactive)
15,ATP6AP1 (UniProt Q15904),-0.006 (inactive)
16,ATP1A4 (UniProt Q13733),-0.013 (inactive)
17,ARF4 (UniProt P18085),0.057 (inactive)
18,BZW1 isoform 3 (UniProt Q7L1Q6),0.007 (inactive)

# Compound: C[C@@H](Oc1cc(-c2cnn(C3CCNCC3)c2)cnc1N)c1c(Cl)ccc(F)c1Cl [crizotinib]
# Experiment: as above
# How it was run: as §1
row,Target,log2 fold change
1,ACSL5 isoform 3 (UniProt Q9ULC5),-0.146 (inactive)
2,ADK (UniProt P55263),0.275 (inactive)
3,ATP1B3 (UniProt P54709),0.111 (inactive)
4,BCCIP isoform 2 (UniProt Q9P287),-0.012 (inactive)
5,ANKZF1 (UniProt Q9H8Y5),-0.037 (inactive)
6,BRD8 isoform 2 (UniProt Q9H0E9),0.044 (inactive)
7,ALDH18A1 (UniProt P54886),0.08 (inactive)
8,AARSD1 isoform 3 (UniProt Q9BTE6),0.054 (inactive)
9,BRK1 isoform 2 (UniProt Q8WUW1),0.029 (inactive)
10,BST2 (UniProt Q10589),0.066 (inactive)
11,ATP6V1H (UniProt Q9UI12),-0.199 (inactive)
12,ACACB (UniProt O00763),-0.152 (inactive)
13,AHSA1 (UniProt O95433),0.034 (inactive)
14,ARL6IP4 (UniProt Q66PJ3),0.026 (inactive)
15,ABITRAM (UniProt Q9NX38),0.012 (inactive)
16,ABCC5 (UniProt O15440),-0.011 (inactive)
17,BCAP29 isoform 2 (UniProt Q9UHQ4),-0.028 (inactive)
18,ASH2L (UniProt Q9UBL3),0.126 (inactive)

row,Target,log2 fold change
1,ALG5 (UniProt Q9Y673),-0.045 (inactive)
2,BCL9L (UniProt Q86UU0),0.085 (inactive)
3,APPL1 (UniProt Q9UKG1),-0.015 (inactive)
4,AFDN isoform 5 (UniProt P55196),-0.154 (inactive)
5,ALDH9A1 isoform 3 (UniProt P49189),-0.002 (inactive)
6,ACSL1 (UniProt P33121),-0.091 (inactive)
7,ACADM isoform 2 (UniProt P11310),0.022 (inactive)
8,AKR1C2 (UniProt P52895),-0.029 (inactive)
9,ALG3 (UniProt Q92685),0.087 (inactive)
10,AKR1C3 (UniProt P42330),0.028 (inactive)
11,ARL6IP6 (UniProt Q8N6S5),-0.016 (inactive)
12,AK6 (UniProt Q9Y3D8),-0.156 (inactive)
13,APOB (UniProt P04114),-0.443 (inactive)
14,BLVRB (UniProt P30043),-0.006 (inactive)
15,ATP6AP1 (UniProt Q15904),-0.134 (inactive)
16,ATP1A4 (UniProt Q13733),0.091 (inactive)
17,ARF4 (UniProt P18085),0.081 (inactive)
18,BZW1 isoform 3 (UniProt Q7L1Q6),-0.426 (inactive)
